Shown are actives, neighbours in structure and some others; about 4.3% of the full set was active somewhere.
BoNT F protease – inhibitors of Botulinum neurotoxin F light chain protease; Multiplex microsphere protease cleavage assay, flow cytometry; inhibition, % at 10 µM; 0.22% of 360,000 active; AID 588497; in the data active means inhibition above about 35%, passing the limit was not always enough; inconclusive means no clear call, values can overlap the other calls; further: plate controls were buffer without enzyme for full effect and enzyme alone for no effect
Autofluor counter – compound fluorescence in toxin protease inhibitor counterscreen; 3.1% of 360,000 active; fluorescence intensity (test concentration not listed); AID 624483; compound autofluorescence counterscreen, microsphere flow cytometry; hits give high values; in the data active means fluorescence intensity above about 16000; inconclusive means no clear call, values can overlap the other calls
Anthrax LF prot – anthrax lethal factor protease inhibition; P15917; multiplex microsphere protease cleavage assay, LF; inhibition, % at 10 µM; 0.12% of 360,000 active; AID 588501; further: plate controls were buffer without enzyme for full effect and enzyme alone for no effect
Target sequence (P15917 whole entry, looked up): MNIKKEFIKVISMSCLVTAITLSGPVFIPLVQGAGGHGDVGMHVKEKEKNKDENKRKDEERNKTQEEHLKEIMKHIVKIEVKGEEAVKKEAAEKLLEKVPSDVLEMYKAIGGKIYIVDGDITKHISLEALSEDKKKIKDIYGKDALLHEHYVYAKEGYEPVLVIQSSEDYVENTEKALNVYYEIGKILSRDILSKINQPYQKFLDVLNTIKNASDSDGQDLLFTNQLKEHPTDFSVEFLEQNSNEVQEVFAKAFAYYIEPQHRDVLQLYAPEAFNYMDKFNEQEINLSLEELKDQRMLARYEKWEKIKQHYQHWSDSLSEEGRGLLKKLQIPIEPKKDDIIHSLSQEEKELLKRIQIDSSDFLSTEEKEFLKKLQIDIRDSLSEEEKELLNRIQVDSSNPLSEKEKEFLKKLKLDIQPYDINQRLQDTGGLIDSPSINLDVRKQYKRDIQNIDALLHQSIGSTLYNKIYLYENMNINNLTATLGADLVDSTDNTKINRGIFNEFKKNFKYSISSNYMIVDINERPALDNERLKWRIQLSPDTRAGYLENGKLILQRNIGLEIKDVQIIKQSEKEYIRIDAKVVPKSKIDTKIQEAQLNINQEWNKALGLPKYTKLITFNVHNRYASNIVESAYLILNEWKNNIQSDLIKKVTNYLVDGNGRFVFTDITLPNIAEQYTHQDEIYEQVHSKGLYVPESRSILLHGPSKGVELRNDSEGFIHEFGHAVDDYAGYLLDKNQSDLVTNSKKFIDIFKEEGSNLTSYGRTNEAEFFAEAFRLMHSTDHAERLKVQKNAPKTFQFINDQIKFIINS
PfHsp40 rescue – restores yeast growth despite PfHsp40 toxicity; growth rescue, % at 12.5 µM; 0.68% of 340,000 active; S. cerevisiae expressing PfHsp40, growth rescue, ATP luminescence; AID 504582; in the data active means growth rescue above about 28%, passing the limit was not always enough; inconclusive means no clear call, values can overlap the other calls;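 further: yeast W303a lacking pdr1 and pdr3 grown in galactose medium; growth measured after three days at 30 °C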
BoNT-A LC inh2 – blocks Botulinum neurotoxin A light chain protease | multiplex microsphere protease substrate cleavage, flow cytometry | inhibition, % at 10 µM | 0.17% of 360,000 active; further: plate controls were buffer without enzyme for full effect and enzyme alone for no effect
MazF activator – increases E. coli MazEF RNase cleavage of RNA; P0AE70; FAM/BHQ RNA-DNA oligo cleavage fluorescence, 5 h; activation, % at 20 µM; 0.32% of 350,000 active; in the data active means activation above about 50%
* marks the source's active call; other numbers are inactive results. Unless noted, no stated cut-off is given here; in the data, active means inhibition above about 30%; inconclusive means no clear call, values can overlap the other calls; inactive means below that.

O=C(CCC1CCCCC1)Nc1ccccc1-c1ccccc1 was read as BoNT F protease 0.2, Autofluor counter 21102*, Anthrax LF prot -3.8, PfHsp40 rescue 1.5, BoNT-A LC inh2 inconclusive and MazF activator -5.1.
CCn1cc(C(=O)NCc2ccco2)c(=O)c2cc(S(=O)(=O)N3CCCCCC3)ccc21 was read as BoNT F protease 0.3, Autofluor counter 21862*, Anthrax LF prot -4.1, PfHsp40 rescue 1.7, BoNT-A LC inh2 inconclusive and MazF activator -3.1.
Cc1ccc2[nH]c3c(=O)n(CCCN4CCOCC4)cnc3c2c1 was read as BoNT F protease 3.0, Autofluor counter 4004, Anthrax LF prot 0.3, PfHsp40 rescue -0.6, BoNT-A LC inh2 0.5 and MazF activator 1.4.
Screening NC(=O)NC[C@@H]1CC[C@@H](Cc2ccc(-c3ccccc3)cc2)O1 returned BoNT F protease -5.4, Autofluor counter 3401, Anthrax LF prot -1.3, PfHsp40 rescue 0.5, BoNT-A LC inh2 -0.1 and MazF activator 3.8.
Screening Cn1c(SCC(=O)c2ccccc2)nnc1-c1ccc(O)cc1 returned BoNT F protease 3.4, Autofluor counter 20320*, Anthrax LF prot 1.2, PfHsp40 rescue 0.1, BoNT-A LC inh2 1.2 and MazF activator 10.0.
For O=C(OCc1cccc([N+](=O)[O-])c1)c1ccc[nH]c1=O the results were BoNT F protease -1.8, Autofluor counter 4021, Anthrax LF prot -5.3, PfHsp40 rescue -0.3, BoNT-A LC inh2 1.6 and MazF activator 0.4.
Screening CC(=O)Oc1ccc(/C=c2\sc3ncnn3c2=O)cc1 returned BoNT F protease 2.1, Autofluor counter 22478*, Anthrax LF prot -2.9, PfHsp40 rescue 0.3, BoNT-A LC inh2 0.5 and MazF activator -16.9.
Screening CCOc1ccc(NS(=O)(=O)c2ccc(C(=O)NCC(c3ccco3)N3CCCC3)cc2)cc1 (stereo unspecified) returned BoNT F protease 0.4, Autofluor counter 4954, Anthrax LF prot 5.9, PfHsp40 rescue 0.0, BoNT-A LC inh2 -0.5 and MazF activator 52.2*.
`C=CCOC(=O)COc1ccc2c(C)c(C)c(=O)oc2c1` gave BoNT F protease inconclusive, Autofluor counter inconclusive, Anthrax LF prot inconclusive, PfHsp40 rescue -1.3, BoNT-A LC inh2 inconclusive and MazF activator -8.5.
`O=C(c1ccc(F)cc1)N1CCC(N2CCCCCC2)CC1` gave BoNT F protease -3.5, Autofluor counter 16826*, Anthrax LF prot -3.0, PfHsp40 rescue -1.4, BoNT-A LC inh2 -0.3 and MazF activator -9.7.
Screening CCCOc1ccc(/C=c2\sc3ncnn3c2=O)cc1 returned BoNT F protease 1.0, Autofluor counter 4162, Anthrax LF prot -4.2, PfHsp40 rescue -0.2, BoNT-A LC inh2 0.6 and MazF activator 1.5.
Screening CN(C)CCNC(=O)c1cc2cc(Br)ccc2oc1=O returned BoNT F protease -12.7, Autofluor counter 10526, Anthrax LF prot 0.5, PfHsp40 rescue -0.2, BoNT-A LC inh2 -0.6 and MazF activator -0.9.
For Cc1cc(C)c2nc(SCC(=O)NCCN3C(=O)CSC3=O)cc(C)c2c1 the results were BoNT F protease -4.2, Autofluor counter 10262, Anthrax LF prot 0.2, PfHsp40 rescue 2.7, BoNT-A LC inh2 1.9 and MazF activator -0.5.
Screening CCn1cc(C(=O)NCc2ccco2)c(=O)c2cc(S(=O)(=O)N3CCC(C)CC3)ccc21 returned BoNT F protease 0.4, Autofluor counter 20447*, Anthrax LF prot -11.2, PfHsp40 rescue 0.2, BoNT-A LC inh2 1.6 and MazF activator -5.3.
For O=C(Cc1ccccc1)N1CCC(c2nc(-c3ccc(F)cc3)no2)CC1 the results were BoNT F protease 11.7, Autofluor counter 16726*, Anthrax LF prot -10.5, PfHsp40 rescue -0.6, BoNT-A LC inh2 9.5 and MazF activator -2.0.
Screening C#CCNc1c(C)c(C)nc2ncnn12 returned BoNT F protease -5.6, Autofluor counter 24659*, Anthrax LF prot -1.4, PfHsp40 rescue -0.1, BoNT-A LC inh2 -3.8 and MazF activator 5.0.
Screening CCCCn1c(N)c(N(CCOC)C(=O)COC(=O)CNC(=O)c2ccc(Cl)c(Cl)c2)c(=O)[nH]c1=O returned BoNT F protease 2.8, Autofluor counter 3609, Anthrax LF prot -5.9, PfHsp40 rescue 1.6, BoNT-A LC inh2 -0.1 and MazF activator -0.5.
`CC(C)Nc1nc(NC(C)C)nc(N(C)N)n1` gave BoNT F protease -13.2, Autofluor counter 4230, Anthrax LF prot -4.2, PfHsp40 rescue -1.3, BoNT-A LC inh2 -2.8 and MazF activator 6.4.
`CCOC(=O)CN(C(=O)CSc1nnc(CNc2ccc(C)cc2C)o1)c1ccccc1` gave BoNT F protease 0.7, Autofluor counter 21560*, Anthrax LF prot -14.9, PfHsp40 rescue 3.2, BoNT-A LC inh2 0.9 and MazF activator -4.8.
Screening CCC1CCC(C(=O)NC(CCSC)C(=O)NCCc2ccc(S(N)(=O)=O)cc2)CC1 (stereo unspecified) returned BoNT F protease -9.6, Autofluor counter 3015, Anthrax LF prot -10.7, BoNT-A LC inh2 -1.9 and MazF activator 7.0.
Screening O=C(COC(=O)[C@H](Cc1ccccc1)NS(=O)(=O)c1ccccc1F)NC1CCCCC1 returned BoNT F protease 12.5, Autofluor counter 18375*, Anthrax LF prot -22.4, PfHsp40 rescue -0.3, BoNT-A LC inh2 6.8 and MazF activator -4.4.
COc1ccc(NC(=O)CSc2nnc(-c3ccc(F)cc3)o2)cn1 was read as BoNT F protease -0.1, Autofluor counter 6556, Anthrax LF prot -3.1, PfHsp40 rescue 0.0, BoNT-A LC inh2 0.9 and MazF activator -3.8.
Screening CCOc1ccc(C(=O)N2CCN(c3cccc(C)c3C)CC2)cc1 returned BoNT F protease -5.8, Autofluor counter 17197*, Anthrax LF prot -1.2, PfHsp40 rescue 3.9, BoNT-A LC inh2 -2.5 and MazF activator -1.1.
`COCCn1ccc2c(OCC(=O)NCCc3ccccc3)cccc2c1=O` gave BoNT F protease -7.7, Autofluor counter 5323, Anthrax LF prot -3.1, PfHsp40 rescue -0.3, BoNT-A LC inh2 -1.7 and MazF activator 2.3.
For Cc1ccc(C)c(NC(=O)CN2C(=O)NC(C)(c3ccc4c(c3)OCCO4)C2=O)c1 (stereo unspecified) the results were BoNT F protease -0.5, Autofluor counter 7944, Anthrax LF prot 0.0, PfHsp40 rescue -1.2, BoNT-A LC inh2 0.4 and MazF activator -0.4.
`CCn1cc(C(=O)c2ccccc2)c2ccccc21` gave BoNT F protease 4.2, Autofluor counter 22254*, Anthrax LF prot -4.1, PfHsp40 rescue -0.9, BoNT-A LC inh2 inconclusive and MazF activator -2.2.
CCCCCC(=O)NNC1CC(=O)N(c2cccc(OCC)c2)C1=O (stereo unspecified) was read as BoNT F protease 8.8, Autofluor counter 5439, Anthrax LF prot -0.4, PfHsp40 rescue -0.1, BoNT-A LC inh2 0.3 and MazF activator 4.4.
Screening CCCCOC(=O)C1=C(C)Nc2ncnn2C1c1ccc(OCC)c(OC)c1 (stereo unspecified) returned BoNT F protease 0.5, Autofluor counter 19529*, Anthrax LF prot -5.0, PfHsp40 rescue -1.0, BoNT-A LC inh2 1.3 and MazF activator 5.8.

Source: PubChem BioAssay (several laboratories)
